The full list was thinned out, with hits kept by preference.
KDM5B inh = blocks human KDM5B histone demethylase activity; KDM5B demethylase, FDH-coupled NADH fluorescence (FDH is formaldehyde dehydrogenase); Potency, µM (highest dose often 57.7 µM), actives largely listed as inhibitors; actives 2.6% (n = 220,000); Q9UGL1; AID 1347165; active = well fitted inhibition curve with a large enough effect; note: 0% is about no effect; nearly all actives have a fitted effect of over 70% in size
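qHTS format, multiple compound concentrations. Buffer 50 mM HEPES pH 7.5/0.01% Tween-20; 200 nM KDM5BΔAP final; 10 min compound preincubation; substrate-mix levels 12.5 µM peptide, 25 µM α-KG, 0.25 mM NAD⁺; 30 min RT; ΔRFU.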
An asterisk follows results filed as active; i = inactive. Potency is the fitted concentration of half-maximal effect.

SMILES | KDM5B inh
C=CCn1c(SC)nc2c1c(=O)n(C)c(=O)n2C | i
COCCN1CCC(N2CCN(C(=O)CCCc3ccccc3)CC2)C1=O (configuration not stated) | i
Cc1ccc(C(=O)/C=C/c2cccc3ccccc23)cc1[N+](=O)[O-] | i
O=C(O)C1(c2ccc(Cl)cc2)CCOCC1 | i
CC(C)(C)C(=O)N1CCN(CCNc2cc(=O)oc3ccccc23)CC1 | i
N#CC1CCN(C(=O)C2CCc3nnc(-c4ccc(Cl)cc4Cl)n32)CC1 (configuration not stated) | i
CCc1nc2c(c(-c3ccc(O)cc3)n1)CCN(Cc1ccsc1)CC2 | i
COc1cc(Br)c(CC(=O)Oc2c(C)cccc2C)cc1OC | i
O=C(O)CCn1ncc2cc(OC3CCN(C(=O)OC4CCCC4)CC3)ccc21 | i
COc1cccc(C2CC(=O)Nc3ccsc32)c1OC (configuration not stated) | i
CCSC1=N/C(=C\c2cccc3ccccc23)C(=O)S1 | i
CC(Oc1ccccc1)C(=O)N1CCC2(CC1)NC(=O)N(c1ccccc1Cl)N2 (configuration not stated) | i
COC[C@@H]1CN(c2cnccn2)C[C@H]1C(=O)Nc1cccnc1 | 28µM*
O=C(Nc1ccccc1Sc1ccccc1)C1CCCC1 | i
Cc1nn(C)c(C)c1CC(=O)Nc1nc(-c2ccc(Cl)cc2Cl)cs1 | i
CCN(CC)S(=O)(=O)c1ccc(NS(=O)(=O)c2ccccc2C#N)cc1 | i
Cn1nccc1C(O)c1cc2n(n1)CCN(CC(=O)NCc1ccco1)C2 (configuration not stated) | i
O=C(CCc1ccccc1)N1CCC(Oc2ncccc2C(=O)N2CCCCC2)C1 (configuration not stated) | i
O=C(NC1CCCC1)C1CCCN(C2CCN(C3Cc4ccccc4C3)CC2)C1 (configuration not stated) | 32µM*
COCCNC(=O)c1cc(-c2ccc(OC)cc2)nc2onc(C3CCNC3)c12 (configuration not stated) | 79µM*
CS(=O)(=O)N1CCC(C2CCN(C(=O)COc3ccccc3)C2)CC1 (configuration not stated) | i
O=C(CCc1nc2ccccc2s1)NCC1CCCCC(=O)N1 (configuration not stated) | i
COc1ccc(C(=O)N[C@@H]2CN(c3ncccn3)C[C@H]2CN(C)C)cc1F | 25µM*
O=C1CCN(C(=O)COc2ccc(F)cc2)CCCC(c2nc(-c3cccnc3)no2)CCN1 (configuration not stated) | i
Cc1cccc2nc(C(=O)N3CCC(=O)N(CC4CC4)C(C(C)C)C3)cn12 (configuration not stated) | i
SMILES | KDM5B inh
COC(=O)[C@@H]1Cc2c([nH]c3ccccc23)[C@H]2C[C@@H](NCCN(C)C)C[C@@H](c3cccc(Cl)c3)N21 | i
C[C@@H]1CN(C(=O)c2cccc(-c3ncc[nH]3)c2)CC[C@@]1(O)C1CCOCC1 | i
Cc1nc(NC2CCCC2)sc1C(=O)Nc1ccccc1 | i
O=C(NC1CCCCCCC1)c1ccc(Br)cc1 | i
COc1cccc(CNC(=O)CSC2=NC3(CCCCC3)N=C2c2cccs2)c1 | i
CCCn1c(=O)[nH]c(=O)c2c1nc(-c1ccc(OC)c(O)c1)n2CCN1CCOCC1 | i
COc1ccc(CN2CCC3(C2)C(=NC2CCCCC2)NC(=O)N3c2cccnc2)cc1 (configuration not stated) | i
CSc1nc2ccccc2c(=O)n1CC(=O)c1ccc(C)cc1 | i
C/C(CC(=O)Nc1cccc2c1CCCC2)=N\NC(=O)c1ccccn1 | i
CCCN1CCCCC12Cc1ccccc1CN(C(=O)C1CCCC1)C2 (configuration not stated) | 50µM*
O=C(NCc1nnc2n1C(C(=O)NC1CC1)CC2)c1ccc(Cl)cc1Cl (configuration not stated) | i
Fc1ccc(-c2nc(-c3ccccc3)c(-c3ccc(F)cc3)o2)cc1 | i
CCN(CC)c1cc(CCC(=O)NCCOC)ccn1 | 18µM*
Cc1cccc(-c2cnc3[nH]cc(CC(N)=O)c3c2)c1 | 32µM*
COc1cccc(-c2cc3c(=O)n(CCNC(=O)c4cccc(Cl)c4)ccn3n2)c1 | i
CN1CCOC[C@H]2CCN(C(=O)c3ccco3)C[C@H]21 | i
O=C(NCCc1ccco1)c1ccc(CN2C(=O)CSc3ncccc32)cc1 | i
O=S(=O)(Nc1cccn2nc(C3CC3)nc12)c1cccnc1 | 3.5µM*
CC(C)N(CCNC(=O)CCc1ncc(-c2ccc(Cl)cc2)o1)C(C)C | i
N#Cc1cccc(CSc2nnc(-c3c[nH]c4ccccc34)o2)c1 | i
Cc1ccc(C(=O)N2CCN(c3nnc4ccccn34)CC2)cc1 | 28µM*
Cn1nc(C(=O)NC23CC4CC(CC(C4)C2)C3)c2ccccc2c1=O | i
CC(=O)Oc1ccc2c(C)c(CC(=O)NCCc3ccccc3F)c(=O)oc2c1OC(C)=O | i
CCNC(=O)[C@@H]1C[C@H](N)CN1C(=O)c1ccc(NC(C)=O)cc1C | i
O=C(CCl)N(CCc1ccccc1)Cc1cccs1 | i
SMILES | KDM5B inh
CNC(=O)c1ccn2cncc2c1 | i
CC(C)(C)c1ccc(C(=O)N2CCCC3(C2)NC(=O)N(Cc2ccccc2)C3=O)cc1 (configuration not stated) | i
COc1ccc(-c2cc(C(=O)NCc3cccs3)no2)cc1 | i
CCOc1ccc(OCC(=O)NCCN2CCN(S(=O)(=O)c3ccc(C)cc3)CC2)cc1 | i
CCCCN(C)C(=O)Cn1cc(C#N)c2ccccc21 | i
Cc1ccccc1Nc1cnc2ccc(-c3cccc(CO)c3)nn12 | i
O=C(OCc1nnnn1-c1ccccc1)C1(c2ccccc2F)CCCC1 | i
O=C(c1ccc(Cl)cc1)c1ccccc1C(=O)N1CCN(C(=O)C2CC2)CC1 | i
Cc1ccc(-c2cc(C(=O)O)c3cccc(C)c3n2)cc1C | i
O=C(c1ccoc1)N1CCC(Nc2cccnc2)C1 (configuration not stated) | 13µM*
CC(C)c1ccc(-n2nnnc2SCCCn2c(=O)c3c(ncn3C)n(C)c2=O)cc1 | i
COc1ccc(C2C(c3ccc(C)cc3)=C(O)C(=O)N2CCc2ccccc2)cc1 (configuration not stated) | i
Cc1ccc(NC(=O)C2(CCO)CCN(c3ncccn3)C2)cc1 (configuration not stated) | 28µM*
CC(C)NC(=O)C1CCN(C(=O)c2cc(-c3ccccc3)nc3ccccc23)CC1 | i
CN(C)C[C@@H]1CN(c2ccccn2)C[C@H]1NC(=O)Cc1ccsc1 | 28µM*
CC1CC2(CCCCCC2)Nc2ccc(F)cc21 (configuration not stated) | i
Cc1noc(C)c1C(=O)N(C)Cc1ccc2c(c1)OCO2 | i
CNC(=O)c1cc2cccnn2n1 | 32µM*
Cn1ccc2cc(S(=O)(=O)N3CCN(C(=O)Nc4ccccc4F)CC3)ccc21 | i
CC(c1cccc(-c2cccc(C(=O)N(C)C)n2)c1)N1CCCC1 (configuration not stated) | i
CC(/C=C/c1ccccc1)=N/Nc1ccc([N+](=O)[O-])cc1 | i
COc1ccc(N)cc1OC1CCCC1 | i

Assay outcomes as filed in PubChem.
